The source made the active and inactive calls. The calls were made as follows: active = hit-call score of the fitted dose curve at least 0.9, where 1 is the maximum; inactive = score below 0.9.
molecular target: Hepatocyte nuclear factor 6 (Homo sapiens) (UniProt Q9UBC0); experiment: ATG_HNF6_CIS: Attagene CIS-FACTORIAL HepG2 Assay for human Hepatocyte Nuclear Factor 6 (HNF6) (AID 2282952); conditions: HepG2 Attagene cis-factorial HNF6 reporter transcription; actives raise or lower the signal
Procedure, shortened: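 Using cis-element reporters in HepG2 liver cells, the assay tracks endogenous factor-driven transcription 24 h post-dosing. Signal comes from 6-FAM-labelled, HpaI-digested RT-PCR fragments, with gain or loss scored against DMSO.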

Hepatocyte nuclear factor 6 (Homo sapiens), sequence (Q9UBC0 whole entry, looked up, the tested form may be a part): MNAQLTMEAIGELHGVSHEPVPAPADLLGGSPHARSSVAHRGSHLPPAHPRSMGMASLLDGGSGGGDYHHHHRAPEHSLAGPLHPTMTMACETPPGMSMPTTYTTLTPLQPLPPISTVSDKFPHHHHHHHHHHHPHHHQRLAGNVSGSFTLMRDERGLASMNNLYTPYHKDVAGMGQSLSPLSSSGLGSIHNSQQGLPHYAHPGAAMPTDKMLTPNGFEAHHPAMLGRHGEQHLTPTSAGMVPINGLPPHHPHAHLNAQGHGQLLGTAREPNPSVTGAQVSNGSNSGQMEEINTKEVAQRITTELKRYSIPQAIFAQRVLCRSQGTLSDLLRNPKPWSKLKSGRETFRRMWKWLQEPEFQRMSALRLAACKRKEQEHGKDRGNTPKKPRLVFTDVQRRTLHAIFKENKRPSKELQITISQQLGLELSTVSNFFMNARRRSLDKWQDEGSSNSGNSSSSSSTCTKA

Row | Compound | outcome
1 | COCCOC(=O)c1ccccc1C(=O)OCCOC | inactive
2 | ON=C1CCCCC1 | inactive
3 | COc1ccc(COC(C)=O)cc1 | inactive
4 | Nc1ccc(NCCO)c([N+](=O)[O-])c1 | inactive
5 | C=C(C)[C@H]1CC=C(C)C(=O)C1 | inactive
6 | CCCCSCCCC | inactive
7 | N#Cc1ccc(CC(=O)c2cccc(C(F)(F)F)c2)cc1 | inactive
8 | NCCNc1cccc2ccccc12 | inactive
9 | C=C(C)[C@@H]1CC=C(C)C(=O)C1 | inactive
10 | CCOC(=O)C1OC1c1ccccc1 (centres undefined) | inactive
11 | [O-]n1ccccc1=S.[O-]n1ccccc1=S.[Zn+2] | inactive
12 | CC1=NN(c2ccc(S(=O)(=O)O)cc2)C(=O)C1 | inactive
13 | O=Cc1ccccc1S(=O)(=O)O | inactive
14 | CC1(C)CCC[C@]2(C)[C@H]3CCO[C@]3(C)CC[C@@H]12 | inactive
15 | C=CCOC(=O)CCCCCC | inactive
16 | C[Si](C)(C)O[Si](C)(C)C | inactive
17 | C1=CC2C3C=CC(C3)C2C1 (centres undefined) | inactive
18 | Cc1ccc2c(c1)C(=O)OC2=O | inactive
19 | CC(C)(N=C=O)c1cccc(C(C)(C)N=C=O)c1 | inactive
20 | CCCC(=O)OC(C)(C)Cc1ccccc1 | inactive

Row | Compound | outcome
21 | CCOc1ccc(NC(=O)CC(C)=O)cc1 | inactive
22 | C=CCCC(=O)/C=C/C1C(C)=CCCC1(C)C (centres undefined) | inactive
23 | CCCCCCC(CO)CCCC (centres undefined) | inactive
24 | CC(C)C(OC(=O)c1ccccc1)C(C)(C)COC(=O)c1ccccc1 (centres undefined) | inactive
25 | CCCSc1ccc2nc(NC(=O)OC)[nH]c2c1 | inactive
26 | CCCC(=O)c1ccccc1 | inactive
27 | C=C(C)C1CC=C(C)C(=O)C1 (centres undefined) | inactive
28 | CN1CCOCC1 | inactive
29 | C#CC(C)(O)CC(C)C (centres undefined) | inactive
30 | CCOC(=O)C(C#N)=C(c1ccccc1)c1ccccc1 | inactive
31 | CCC(C)=O | inactive
32 | Cc1occc(=O)c1OC(=O)C(C)C | inactive
33 | O=C(O)CCCCCCCCC(=O)O | inactive
34 | N[C@@H](Cc1cc(I)c(Oc2cc(I)c(O)c(I)c2)c(I)c1)C(=O)O | inactive
35 | C=CCCCCCCCCCC | inactive
36 | C=C[Si]1(C)O[Si](C)(C=C)O[Si](C)(C=C)O[Si](C)(C=C)O1 (centres undefined) | inactive
37 | CC1=CC[C@@]23C[C@@H]1C(C)(C)[C@@H]2CC[C@H]3C | inactive
38 | Cc1ccc(-c2ccccc2)cc1 | inactive
39 | CCC1(C)NC(=O)NC1=O (centres undefined) | inactive

molecular target: Heat shock factor protein 1 (Homo sapiens) (UniProt Q00613); experiment: ATG_HSE_CIS: Attagene CIS-FACTORIAL HepG2 Assay for human Heat Shock Transcription Factor 1 (HSE) (AID 2282953); conditions: HepG2 HSE cis-reporter, Attagene RNA transcription; actives raise or lower the signal
Sequence (Q00613 whole entry, looked up): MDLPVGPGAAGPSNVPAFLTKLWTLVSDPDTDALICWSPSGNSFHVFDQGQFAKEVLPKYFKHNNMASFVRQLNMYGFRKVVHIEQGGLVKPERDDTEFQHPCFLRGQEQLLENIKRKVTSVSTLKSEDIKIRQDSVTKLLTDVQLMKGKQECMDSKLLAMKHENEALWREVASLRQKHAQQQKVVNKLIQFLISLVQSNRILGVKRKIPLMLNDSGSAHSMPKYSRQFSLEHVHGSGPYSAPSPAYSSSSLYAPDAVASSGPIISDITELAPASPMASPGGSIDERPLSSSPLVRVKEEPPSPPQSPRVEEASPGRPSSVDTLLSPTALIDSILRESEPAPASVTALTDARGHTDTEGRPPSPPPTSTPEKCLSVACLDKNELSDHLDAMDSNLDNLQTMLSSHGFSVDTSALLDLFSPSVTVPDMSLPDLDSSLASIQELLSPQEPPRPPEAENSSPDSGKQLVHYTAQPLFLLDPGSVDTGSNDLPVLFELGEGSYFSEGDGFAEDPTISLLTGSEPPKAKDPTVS
Procedure, shortened: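 After a 24 h incubation with test chemical, transfected HepG2 cells were harvested for RNA; reporter transcripts were measured by RT-PCR and capillary electrophoresis. Values reflect gain or loss of signal relative to DMSO.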

Row | Compound | outcome | AC50
40 | COCCOC(=O)c1ccccc1C(=O)OCCOC | inactive | –
41 | ON=C1CCCCC1 | inactive | –
42 | COc1ccc(COC(C)=O)cc1 | inactive | –
43 | Nc1ccc(NCCO)c([N+](=O)[O-])c1 | inactive | –
44 | C=C(C)[C@H]1CC=C(C)C(=O)C1 | inactive | –
45 | CCCCSCCCC | inactive | –
46 | N#Cc1ccc(CC(=O)c2cccc(C(F)(F)F)c2)cc1 | – | 150 µM (active)
47 | NCCNc1cccc2ccccc12 | inactive | –
48 | C=C(C)[C@@H]1CC=C(C)C(=O)C1 | inactive | –
49 | CCOC(=O)C1OC1c1ccccc1 (centres undefined) | inactive | –
50 | [O-]n1ccccc1=S.[O-]n1ccccc1=S.[Zn+2] | – | 0.937 µM (active)
51 | CC1=NN(c2ccc(S(=O)(=O)O)cc2)C(=O)C1 | inactive | –
52 | O=Cc1ccccc1S(=O)(=O)O | inactive | –
53 | CC1(C)CCC[C@]2(C)[C@H]3CCO[C@]3(C)CC[C@@H]12 | – | 178 µM (active)
54 | C=CCOC(=O)CCCCCC | inactive | –
55 | C[Si](C)(C)O[Si](C)(C)C | inactive | –
56 | C1=CC2C3C=CC(C3)C2C1 (centres undefined) | inactive | –
57 | Cc1ccc2c(c1)C(=O)OC2=O | inactive | –
58 | CC(C)(N=C=O)c1cccc(C(C)(C)N=C=O)c1 | inactive | –

Row | Compound | outcome | AC50
59 | CCCC(=O)OC(C)(C)Cc1ccccc1 | inactive | –
60 | CCOc1ccc(NC(=O)CC(C)=O)cc1 | inactive | –
61 | C=CCCC(=O)/C=C/C1C(C)=CCCC1(C)C (centres undefined) | – | 152 µM (active)
62 | CCCCCCC(CO)CCCC (centres undefined) | inactive | –
63 | CC(C)C(OC(=O)c1ccccc1)C(C)(C)COC(=O)c1ccccc1 (centres undefined) | inactive | –
64 | CCCSc1ccc2nc(NC(=O)OC)[nH]c2c1 | inactive | –
65 | CCCC(=O)c1ccccc1 | inactive | –
66 | C=C(C)C1CC=C(C)C(=O)C1 (centres undefined) | inactive | –
67 | CN1CCOCC1 | inactive | –
68 | C#CC(C)(O)CC(C)C (centres undefined) | inactive | –
69 | CCOC(=O)C(C#N)=C(c1ccccc1)c1ccccc1 | – | 149 µM (active)
70 | CCC(C)=O | inactive | –
71 | Cc1occc(=O)c1OC(=O)C(C)C | inactive | –
72 | O=C(O)CCCCCCCCC(=O)O | inactive | –
73 | N[C@@H](Cc1cc(I)c(Oc2cc(I)c(O)c(I)c2)c(I)c1)C(=O)O | inactive | –
74 | C=CCCCCCCCCCC | inactive | –
75 | C=C[Si]1(C)O[Si](C)(C=C)O[Si](C)(C=C)O[Si](C)(C=C)O1 (centres undefined) | inactive | –
76 | CC1=CC[C@@]23C[C@@H]1C(C)(C)[C@@H]2CC[C@H]3C | inactive | –
77 | Cc1ccc(-c2ccccc2)cc1 | inactive | –

system: not listed separately; experiment: ATG_MRE_CIS: Attagene CIS-FACTORIAL HepG2 Assay for human Metal Responsive Element (MRE) (AID 2282954); conditions: HepG2 MRE cis-reporter transcription, Attagene multiplex; actives raise or lower the signal
Procedure, shortened: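 Readout: capillary electrophoresis of 6-FAM-labelled, HpaI-digested RT-PCR reporter products. System: HepG2 cells carrying transient multiplexed cis reporters, dosed 24 h. Analysis: bidirectional fit, DMSO baseline.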

Row | Compound | outcome | AC50
78 | COCCOC(=O)c1ccccc1C(=O)OCCOC | inactive | –
79 | ON=C1CCCCC1 | inactive | –
80 | COc1ccc(COC(C)=O)cc1 | inactive | –
81 | Nc1ccc(NCCO)c([N+](=O)[O-])c1 | inactive | –
82 | C=C(C)[C@H]1CC=C(C)C(=O)C1 | inactive | –
83 | CCCCSCCCC | inactive | –
84 | N#Cc1ccc(CC(=O)c2cccc(C(F)(F)F)c2)cc1 | – | 100 µM (active)
85 | NCCNc1cccc2ccccc12 | – | 156 µM (active)
86 | C=C(C)[C@@H]1CC=C(C)C(=O)C1 | inactive | –
87 | CCOC(=O)C1OC1c1ccccc1 (centres undefined) | inactive | –
88 | [O-]n1ccccc1=S.[O-]n1ccccc1=S.[Zn+2] | – | 0.923 µM (active)
89 | CC1=NN(c2ccc(S(=O)(=O)O)cc2)C(=O)C1 | inactive | –
90 | O=Cc1ccccc1S(=O)(=O)O | inactive | –
91 | CC1(C)CCC[C@]2(C)[C@H]3CCO[C@]3(C)CC[C@@H]12 | inactive | –
92 | C=CCOC(=O)CCCCCC | inactive | –
93 | C1=CC2C3C=CC(C3)C2C1 (centres undefined) | inactive | –
94 | Cc1ccc2c(c1)C(=O)OC2=O | inactive | –
95 | CC(C)(N=C=O)c1cccc(C(C)(C)N=C=O)c1 | inactive | –
96 | CCCC(=O)OC(C)(C)Cc1ccccc1 | inactive | –

Row | Compound | outcome | AC50
97 | C=CCCC(=O)/C=C/C1C(C)=CCCC1(C)C (centres undefined) | – | 150 µM (active)
98 | CCCCCCC(CO)CCCC (centres undefined) | inactive | –
99 | CC(C)C(OC(=O)c1ccccc1)C(C)(C)COC(=O)c1ccccc1 (centres undefined) | inactive | –
100 | CCCSc1ccc2nc(NC(=O)OC)[nH]c2c1 | inactive | –
101 | CCCC(=O)c1ccccc1 | inactive | –
102 | C=C(C)C1CC=C(C)C(=O)C1 (centres undefined) | inactive | –
103 | CN1CCOCC1 | inactive | –
104 | C#CC(C)(O)CC(C)C (centres undefined) | inactive | –
105 | CCOC(=O)C(C#N)=C(c1ccccc1)c1ccccc1 | – | 86.9 µM (active)
106 | CCC(C)=O | inactive | –
107 | Cc1occc(=O)c1OC(=O)C(C)C | inactive | –
108 | O=C(O)CCCCCCCCC(=O)O | inactive | –
109 | N[C@@H](Cc1cc(I)c(Oc2cc(I)c(O)c(I)c2)c(I)c1)C(=O)O | – | 27.8 µM (active)
110 | C=CCCCCCCCCCC | inactive | –
111 | C=C[Si]1(C)O[Si](C)(C=C)O[Si](C)(C=C)O[Si](C)(C=C)O1 (centres undefined) | inactive | –
112 | CC1=CC[C@@]23C[C@@H]1C(C)(C)[C@@H]2CC[C@H]3C | inactive | –
113 | Cc1ccc(-c2ccccc2)cc1 | inactive | –
114 | CCC1(C)NC(=O)NC1=O (centres undefined) | inactive | –

From PubChem BioAssay (EPA / NIEHS)
